Assay [1] deals with RAC-alpha serine/threonine-protein kinase (Homo sapiens) (UniProt P31749). Conditions: at 0.1 µM.
Assay [2] has the same target. The conditions noted are these: at 1 µM.
The target in assay [3] is RAC-beta serine/threonine-protein kinase (Homo sapiens) (UniProt P31751). The conditions noted are these: at 0.1 µM.
Assay [4] has the same target. Conditions: at 1 µM.
Assay [5] concerns the target RAC-gamma serine/threonine-protein kinase (Homo sapiens) (UniProt Q9Y243). Conditions: at 0.1 µM.
Assay [6] shares this target. The conditions noted are these: at 1 µM.
For assay [7], the target named is G protein-coupled receptor kinase 6 (Homo sapiens) (UniProt P43250). Conditions: at 0.1 µM.
Sequence of G protein-coupled receptor kinase 6 (Homo sapiens) (P43250 whole entry, looked up): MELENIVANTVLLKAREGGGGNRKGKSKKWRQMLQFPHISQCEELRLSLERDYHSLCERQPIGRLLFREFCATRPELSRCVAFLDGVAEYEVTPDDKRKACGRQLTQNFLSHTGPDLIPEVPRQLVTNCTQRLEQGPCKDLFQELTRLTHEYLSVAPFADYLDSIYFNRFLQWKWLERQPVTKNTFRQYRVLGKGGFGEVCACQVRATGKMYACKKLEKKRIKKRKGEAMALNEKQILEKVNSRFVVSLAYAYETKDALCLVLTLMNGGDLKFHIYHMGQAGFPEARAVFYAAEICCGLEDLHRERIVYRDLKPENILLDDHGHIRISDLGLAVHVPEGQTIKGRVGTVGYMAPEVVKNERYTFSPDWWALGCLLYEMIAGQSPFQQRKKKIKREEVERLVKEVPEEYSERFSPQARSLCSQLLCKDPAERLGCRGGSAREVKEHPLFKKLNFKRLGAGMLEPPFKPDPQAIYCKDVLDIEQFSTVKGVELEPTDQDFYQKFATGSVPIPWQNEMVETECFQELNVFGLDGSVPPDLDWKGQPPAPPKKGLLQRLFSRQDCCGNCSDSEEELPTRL
Assay [8] has the same target. Conditions: at 1 µM.
Assay [9] has as its target T1, Rhodopsin kinase GRK7 (Homo sapiens) (UniProt Q8WTQ7).
T1 sequence (whole entry): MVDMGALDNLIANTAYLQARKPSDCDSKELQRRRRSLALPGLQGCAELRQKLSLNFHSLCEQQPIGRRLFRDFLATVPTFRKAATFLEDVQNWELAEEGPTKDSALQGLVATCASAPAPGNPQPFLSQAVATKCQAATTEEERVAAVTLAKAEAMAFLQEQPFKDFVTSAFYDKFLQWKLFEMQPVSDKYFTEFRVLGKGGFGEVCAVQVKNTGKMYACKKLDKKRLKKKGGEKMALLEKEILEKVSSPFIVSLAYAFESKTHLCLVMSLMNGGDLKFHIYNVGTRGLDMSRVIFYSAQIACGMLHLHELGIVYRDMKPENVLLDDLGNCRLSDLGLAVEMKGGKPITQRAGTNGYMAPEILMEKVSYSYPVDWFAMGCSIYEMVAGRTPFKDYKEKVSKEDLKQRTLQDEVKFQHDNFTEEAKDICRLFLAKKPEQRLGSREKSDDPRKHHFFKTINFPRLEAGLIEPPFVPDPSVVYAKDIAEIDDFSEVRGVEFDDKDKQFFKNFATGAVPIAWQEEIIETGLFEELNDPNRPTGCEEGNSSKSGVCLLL
The conditions noted are these: at 0.1 µM.

The target of assay [10] is T1, Rhodopsin kinase GRK7 (Homo sapiens). The conditions noted are these: at 1 µM.
Assay [11] concerns the target Serine/threonine-protein kinase MRCK alpha (Homo sapiens) (UniProt Q5VT25). The conditions noted are these: at 0.1 µM.
For assay [12] the target is unchanged. Conditions: at 1 µM.
For assay [13], the target named is Serine/threonine-protein kinase MRCK beta (Homo sapiens) (UniProt Q9Y5S2). The conditions noted are these: at 0.1 µM.
For assay [14] the target is unchanged. Conditions: at 1 µM.
The target of assay [15] is Ribosomal protein S6 kinase alpha-5 (Homo sapiens) (UniProt O75582). Conditions: at 0.1 µM.
Sequence of Ribosomal protein S6 kinase alpha-5 (Homo sapiens) (O75582 whole entry, looked up): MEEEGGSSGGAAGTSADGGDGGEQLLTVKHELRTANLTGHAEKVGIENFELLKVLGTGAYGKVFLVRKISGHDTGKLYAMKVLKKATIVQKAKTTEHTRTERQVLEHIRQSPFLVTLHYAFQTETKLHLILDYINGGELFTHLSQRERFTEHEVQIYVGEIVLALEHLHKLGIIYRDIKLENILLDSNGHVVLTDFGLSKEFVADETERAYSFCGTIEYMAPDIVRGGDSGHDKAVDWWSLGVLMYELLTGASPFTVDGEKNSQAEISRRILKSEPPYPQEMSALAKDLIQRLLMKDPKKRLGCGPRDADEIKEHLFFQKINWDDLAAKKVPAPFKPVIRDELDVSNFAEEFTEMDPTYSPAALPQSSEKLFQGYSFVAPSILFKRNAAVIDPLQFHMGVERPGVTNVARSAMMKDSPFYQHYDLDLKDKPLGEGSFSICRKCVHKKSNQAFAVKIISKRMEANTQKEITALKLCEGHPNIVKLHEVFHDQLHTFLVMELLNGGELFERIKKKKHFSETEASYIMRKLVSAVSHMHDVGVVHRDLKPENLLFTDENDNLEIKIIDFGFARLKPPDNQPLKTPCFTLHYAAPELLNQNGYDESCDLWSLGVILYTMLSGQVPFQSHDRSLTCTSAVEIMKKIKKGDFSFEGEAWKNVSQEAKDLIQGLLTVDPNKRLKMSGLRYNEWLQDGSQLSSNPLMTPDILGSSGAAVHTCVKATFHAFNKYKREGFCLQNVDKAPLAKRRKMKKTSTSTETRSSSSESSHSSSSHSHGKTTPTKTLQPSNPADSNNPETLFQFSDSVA
The target is the same in assay [16]. Conditions: at 1 µM.
The target of assay [17] is Ribosomal protein S6 kinase alpha-4 (Homo sapiens) (UniProt O75676). The conditions noted are these: at 0.1 µM.
Assay [18] shares this target. Conditions: at 1 µM.
Assay [19] deals with Ribosomal protein S6 kinase beta-1 (Homo sapiens) (UniProt P23443). The conditions noted are these: at 0.1 µM.
Sequence of Ribosomal protein S6 kinase beta-1 (Homo sapiens) (P23443 whole entry, looked up): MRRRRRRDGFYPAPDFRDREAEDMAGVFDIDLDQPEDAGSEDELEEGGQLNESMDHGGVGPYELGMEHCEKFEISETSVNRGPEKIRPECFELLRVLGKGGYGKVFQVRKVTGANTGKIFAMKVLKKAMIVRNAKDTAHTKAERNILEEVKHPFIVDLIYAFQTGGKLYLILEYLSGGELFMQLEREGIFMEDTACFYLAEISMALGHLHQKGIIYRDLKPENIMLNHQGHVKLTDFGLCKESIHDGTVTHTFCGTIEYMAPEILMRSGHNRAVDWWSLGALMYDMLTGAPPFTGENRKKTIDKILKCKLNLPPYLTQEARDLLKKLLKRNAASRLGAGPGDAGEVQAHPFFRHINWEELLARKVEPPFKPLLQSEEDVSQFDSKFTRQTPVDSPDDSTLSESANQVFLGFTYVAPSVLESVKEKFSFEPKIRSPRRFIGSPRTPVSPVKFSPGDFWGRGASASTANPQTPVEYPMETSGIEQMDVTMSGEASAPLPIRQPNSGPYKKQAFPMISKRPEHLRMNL
Assay [20] shares this target. Conditions: at 1 µM.

Where “and” joins values, the source holds several entries; their conditions need not be identical. Equal entries are not always repeated.

Sequence of Serine/threonine-protein kinase MRCK alpha (Homo sapiens) (Q5VT25 whole entry): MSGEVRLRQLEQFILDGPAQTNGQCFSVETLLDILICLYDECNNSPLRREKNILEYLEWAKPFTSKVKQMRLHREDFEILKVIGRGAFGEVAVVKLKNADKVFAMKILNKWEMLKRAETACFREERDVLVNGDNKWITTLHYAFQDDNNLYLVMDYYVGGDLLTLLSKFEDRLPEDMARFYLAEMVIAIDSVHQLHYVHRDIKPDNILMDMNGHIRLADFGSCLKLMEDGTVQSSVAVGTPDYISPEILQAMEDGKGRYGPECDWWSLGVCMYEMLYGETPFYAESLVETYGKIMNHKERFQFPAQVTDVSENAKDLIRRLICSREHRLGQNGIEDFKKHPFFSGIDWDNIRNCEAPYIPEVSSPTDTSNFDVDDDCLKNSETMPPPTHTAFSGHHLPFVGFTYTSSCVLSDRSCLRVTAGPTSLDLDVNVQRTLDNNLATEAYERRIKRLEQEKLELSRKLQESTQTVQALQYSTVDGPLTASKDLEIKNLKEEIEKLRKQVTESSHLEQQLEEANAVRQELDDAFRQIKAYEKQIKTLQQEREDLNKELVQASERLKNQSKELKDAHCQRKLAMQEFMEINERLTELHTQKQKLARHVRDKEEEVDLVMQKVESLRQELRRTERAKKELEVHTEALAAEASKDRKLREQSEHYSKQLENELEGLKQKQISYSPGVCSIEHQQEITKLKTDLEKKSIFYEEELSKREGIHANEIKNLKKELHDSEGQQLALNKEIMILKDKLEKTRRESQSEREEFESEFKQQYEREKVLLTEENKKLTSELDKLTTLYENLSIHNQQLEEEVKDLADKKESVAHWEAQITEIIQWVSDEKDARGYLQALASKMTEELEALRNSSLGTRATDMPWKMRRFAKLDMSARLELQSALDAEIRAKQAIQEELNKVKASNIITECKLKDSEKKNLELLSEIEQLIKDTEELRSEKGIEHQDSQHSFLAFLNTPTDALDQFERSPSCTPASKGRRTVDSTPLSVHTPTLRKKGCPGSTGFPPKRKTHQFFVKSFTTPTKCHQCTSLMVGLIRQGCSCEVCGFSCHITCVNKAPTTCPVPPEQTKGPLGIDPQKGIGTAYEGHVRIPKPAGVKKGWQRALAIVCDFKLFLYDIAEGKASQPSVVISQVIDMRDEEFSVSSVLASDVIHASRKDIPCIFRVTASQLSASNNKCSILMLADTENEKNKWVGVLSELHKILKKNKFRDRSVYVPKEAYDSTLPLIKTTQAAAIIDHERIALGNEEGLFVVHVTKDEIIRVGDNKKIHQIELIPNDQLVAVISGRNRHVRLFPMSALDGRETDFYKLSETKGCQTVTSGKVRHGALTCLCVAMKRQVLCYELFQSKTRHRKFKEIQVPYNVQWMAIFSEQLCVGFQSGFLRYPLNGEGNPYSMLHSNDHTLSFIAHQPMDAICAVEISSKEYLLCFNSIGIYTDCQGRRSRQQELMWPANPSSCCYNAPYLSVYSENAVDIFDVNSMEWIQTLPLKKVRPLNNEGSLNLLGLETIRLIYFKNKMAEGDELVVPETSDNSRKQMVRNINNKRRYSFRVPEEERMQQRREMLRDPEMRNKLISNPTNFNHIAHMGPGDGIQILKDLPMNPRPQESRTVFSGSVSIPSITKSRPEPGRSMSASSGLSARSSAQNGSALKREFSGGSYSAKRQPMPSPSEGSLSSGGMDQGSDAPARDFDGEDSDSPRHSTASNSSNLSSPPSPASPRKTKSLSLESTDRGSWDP
Sequence of RAC-alpha serine/threonine-protein kinase (Homo sapiens) (P31749 whole entry): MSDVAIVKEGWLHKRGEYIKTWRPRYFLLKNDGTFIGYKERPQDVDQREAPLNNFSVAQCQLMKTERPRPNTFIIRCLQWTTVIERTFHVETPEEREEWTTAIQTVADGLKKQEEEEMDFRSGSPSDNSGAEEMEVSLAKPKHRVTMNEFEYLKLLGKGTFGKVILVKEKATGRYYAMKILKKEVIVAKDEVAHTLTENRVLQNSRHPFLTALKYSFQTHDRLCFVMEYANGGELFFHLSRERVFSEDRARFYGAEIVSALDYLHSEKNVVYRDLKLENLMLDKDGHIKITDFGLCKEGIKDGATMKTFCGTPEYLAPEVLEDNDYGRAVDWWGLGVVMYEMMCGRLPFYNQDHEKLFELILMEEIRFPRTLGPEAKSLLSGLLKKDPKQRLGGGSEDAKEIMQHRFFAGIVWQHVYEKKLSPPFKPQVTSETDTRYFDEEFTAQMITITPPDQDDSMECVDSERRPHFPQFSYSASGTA
Sequence of RAC-beta serine/threonine-protein kinase (Homo sapiens) (P31751 whole entry): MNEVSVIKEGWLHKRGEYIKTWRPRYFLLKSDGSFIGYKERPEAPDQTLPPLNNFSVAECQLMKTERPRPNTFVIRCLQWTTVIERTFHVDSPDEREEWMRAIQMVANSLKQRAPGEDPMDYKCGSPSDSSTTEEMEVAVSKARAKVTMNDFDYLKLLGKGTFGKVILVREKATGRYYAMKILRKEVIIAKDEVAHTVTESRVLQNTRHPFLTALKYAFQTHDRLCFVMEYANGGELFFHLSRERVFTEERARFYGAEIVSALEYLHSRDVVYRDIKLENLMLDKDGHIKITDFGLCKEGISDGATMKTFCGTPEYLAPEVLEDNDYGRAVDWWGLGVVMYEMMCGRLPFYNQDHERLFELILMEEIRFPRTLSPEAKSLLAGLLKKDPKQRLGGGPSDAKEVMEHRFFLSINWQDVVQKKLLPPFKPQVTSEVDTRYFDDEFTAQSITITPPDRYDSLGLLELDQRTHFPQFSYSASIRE
Sequence of RAC-gamma serine/threonine-protein kinase (Homo sapiens) (Q9Y243 whole entry): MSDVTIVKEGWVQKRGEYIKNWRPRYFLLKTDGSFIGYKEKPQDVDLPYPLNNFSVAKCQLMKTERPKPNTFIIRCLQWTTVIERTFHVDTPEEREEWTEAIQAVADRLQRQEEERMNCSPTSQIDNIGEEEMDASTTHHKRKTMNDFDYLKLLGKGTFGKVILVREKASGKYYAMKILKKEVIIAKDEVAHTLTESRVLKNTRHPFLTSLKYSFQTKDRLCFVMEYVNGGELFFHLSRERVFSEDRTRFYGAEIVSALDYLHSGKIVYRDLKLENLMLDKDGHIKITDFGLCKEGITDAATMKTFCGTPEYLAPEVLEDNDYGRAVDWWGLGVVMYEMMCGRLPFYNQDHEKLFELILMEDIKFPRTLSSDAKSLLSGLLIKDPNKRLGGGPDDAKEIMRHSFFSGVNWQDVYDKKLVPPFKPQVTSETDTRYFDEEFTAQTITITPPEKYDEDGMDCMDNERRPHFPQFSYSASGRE

Regarding `CC1=C(C(=O)Nc2ccc3[nH]nc(C)c3c2)C(c2ccc(C(F)(F)F)cc2)CC(=O)N1` (stereo not given), the inhibition in [1] came to 1.17%; in [2], 1.18%; in assay [3], 0.84%; in [4], 1.11%; in assay [5] it was 0.54%; in assay [6], 2.53%. Also, the inhibition is 3.68% in [7]; 14.7% in [8]; 0.8% in assay [9]; -5% in assay [10]; 1.9% in [11]; 17.1% in assay [12]. Also, the inhibition in assay [13] came to 5.5%; in assay [14], 37.4%; in assay [15] it was 6.02%; in assay [16], 28.8%; in assay [17] it was 1.31%; in assay [18], 11.5%. Also, the inhibition in [19] is 1.6%; in [20] it was 9.4%.

Take `NS(=O)(=O)c1ccc(N/N=C2\C(=O)Nc3cccc(CCc4ccncc4)c32)cc1`: the inhibition in [1] is 0.52%; in assay [2], 0.04%; in [3], -0.35%; in [4], 0.27%; in assay [5], 0.45%; in assay [6] it was 1.65%. In addition, the inhibition in [7] is 0.11%; in [8], 1.61%; in assay [9] it was 7.3%; in assay [10], 5.05%; in assay [11], -0.78%; in [12] it was -0.69%. For the same compound, the inhibition in [13] was 0.54%; in [14] it was 0.31%; in [15] it was -0.75%; in assay [16], -0.48%; in assay [17] it was 0.37%; in assay [18], 2.61%. In addition, the figures for the inhibition in [19] and in [20] were 0.08% and -0.48%, respectively.

Take `COc1ccc2ncn(-c3cc(O[C@H](C)c4ccccc4C(F)(F)F)c(C(N)=O)s3)c2c1`: the inhibition in assay [1] is -0.49%; in [2], -0.66%; in [3] it was -0.92%; in assay [4], -0.19%; in [5] it was 0.16%; in assay [6], 0.41%. Further, the inhibition is -0.28% in assay [7]; 1.33% in assay [8]; -1.81% in assay [9]; 5.21% in [10]; -0.19% in assay [11]; 2.79% in [12]. The inhibition in [13] is 0.61%; in assay [14] it was 2.31%; in assay [15], -0.46%; in assay [16], -0.11%; in assay [17], 0.7%; in [18], 2.33%. Moreover, the inhibition is 0.7% in assay [19] and -0.16% in assay [20].

Take `Nc1nccc(-c2c(-c3ccc(F)cc3)ncn2C2CCNCC2)n1`: the inhibition was -2.52% and -0.57% in assay [1]; -1.44% and -0.36% in assay [2]; -2.1% and -0.23% in assay [3]; -2.04% and 0.22% in assay [4]; -2.91% and 1.34% in [5]; -1.79% and 2.95% in [6]. For the same compound, the inhibition in assay [7] is -0.3% and 1.54%; in assay [8], 1.28% and -0.27%; in assay [9], -9.73% and -0.04%; in assay [10], -3.87% and -0.11%; in assay [11] it was 0.35% and 0.18%; in assay [12] it was 2.58% and 5.06%. Besides, the inhibition in assay [13] is 0.52% and 1.07%; in assay [14] it was 1.72% and 3.43%; in assay [15] it was -2.32% and -0.28%; in assay [16], -1.5% and 1.46%; in [17], -1.86% and 0.59%; in [18], -1.17% and 2.2%. In addition, the inhibition was -1.49% and 0.02% in [19]; -0.77% and 0.22% in assay [20].

In the case of `CNC(=O)c1sc(-n2cnc3cc(OC)c(OC)cc32)cc1OCc1ccccc1C(F)(F)F`, the inhibition in [1] was determined as 0.98%; in assay [2] it was 0.75%; in [3], 0.84%; in assay [4] it was 2.06%; in [5] it was 1.19%; in assay [6], 2%. Further, the inhibition is 0.06% in [7]; -0.11% in assay [8]; 4.78% in assay [9]; 3.47% in assay [10]; -1.57% in [11]; 2.7% in assay [12]. The inhibition was 0.75% in assay [13]; -0.54% in assay [14]; 1.63% in [15]; -0.43% in assay [16]; 3.06% in assay [17]; 2.24% in assay [18]. Moreover, the inhibition in assay [19] amounted to 1.25%; in assay [20] it was 0.64%.

Turning to `c1ccc(-c2n[nH]cc2-c2ccnc(-c3ccc(OCCn4ccnc4)cc3)c2)nc1`, the inhibition was -1.55% in [1]; 0.14% in [2]; -0.98% in [3]; 0.73% in assay [4]; -0.34% in [5]; 1.01% in assay [6]. The inhibition in [7] was 1.73%; in [8] it was 4.13%; in assay [9], -0.12%; in assay [10] it was 4.02%; in assay [11] it was -0.22%; in assay [12] it was -0.54%. Further, the inhibition in assay [13] was 1.02%; in [14] it was 2.11%; in assay [15], -4.46%; in assay [16], -0.29%; in assay [17] it was 0.76%; in [18], 3.98%. Further, the inhibition in assay [19] is 0.32%; in [20], 0.33%.

On to `N#Cc1cccc(Nc2ncc(-c3ccccc3)o2)c1`, for which the inhibition in [1] was 0%; in assay [2], -0.69%; in assay [3], 0.15%; in [4] it was 0.75%; in [5], 0.9%; in assay [6] it was -0.1%. Besides, the inhibition in assay [7] was determined as 5.37%; in assay [8], 8.61%; in [9], 2.76%; in [10], 11.2%; in [11], 0.38%; in assay [12] it was 2.09%. Also, the inhibition was -1.64% in [13]; -0.28% in [14]; 1.22% in [15]; 2.21% in assay [16]; 1% in [17]; 2.71% in assay [18]. Further, the inhibition in assay [19] was -0.53%; in [20], 1.42%.

As to `Cn1c(-c2nonc2N)nc2cnccc21`, the inhibition amounted to 0.27% in [1]; 0.36% in [2]; 2.48% in [3]; 1.66% in [4]; 1.14% in assay [5]; 1.35% in assay [6]. The inhibition in [7] came out at 3.53%; in assay [8], 4%; in assay [9], 4.22%; in [10], 2.15%; in [11], 1.33%; in [12] it was 10.3%. The inhibition in assay [13] is 3.02%; in assay [14], 14.4%; in assay [15], 32.7%; in assay [16] it was 72.4%; in assay [17] it was 7.86%; in assay [18] it was 39.6%. Besides, the inhibition turned out to be 19.8% in assay [19] and 66.6% in assay [20].

For the origin of these results see ChEMBL document CHEMBL1961873, “Compounds: GSK PKIS; Assays: Nanosyn kinase panel” (2012).
